CCHF vOTU inh-1 = CCHFV vOTU protease inhibition. Pep-AMC fluorescence. AID 651958. hit rate 0.55% among 370,000. inhibition, % at 11.5 µM; further: 0% = vehicle wells with enzyme and 100% = no enzyme wells
PfHsp40 yeast = restores yeast growth despite PfHsp40 toxicity | S. cerevisiae expressing PfHsp40, growth rescue, ATP luminescence | growth rescue, % at 12.5 µM | hit rate 0.68% among 340,000 | AID 504582; in the data active means growth rescue above about 28%, passing the limit was not always enough;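 further: yeast W303a lacking pdr1 and pdr3 grown in galactose medium; growth measured after three days at 30 °C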
RN4220 kill = S. aureus RN4220 growth inhibition | OD600, 16 h | inhibition, % (test concentration not listed) | hit rate 0.33% among 330,000 | AID 1259311; in the data active means inhibition above about 85%;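 further: plate controls were untreated cells for no effect and reference antibiotic for full effect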
ugtP null kill = compounds lethal to S. aureus RN4220 ugtP deletion mutant | hit rate 0.54% among 330,000 | OD600 growth, 16 h | growth inhibition, % (no concentration beside the values); in the data active means growth inhibition above about 68%;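 further: plate controls were untreated wells for no effect and antibiotic for full effect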
BJeLR viability = kills HRASV12-expressing BJeLR cells; BJeLR (HRASV12) viability, CellTiter-Glo ATP luminescence, 48 h; inhibition, % (test concentration not listed); hit rate 0.17% among 300,000; AID 1554; in the data active means inhibition above about 50%
CCHF vOTU inh-2 = CCHFV vOTU protease inhibition, confirmation. hit rate 17% among 1,900. inhibition, % at 11.5 µM. Recombinant CCHFV vOTU, Pep-AMC fluorescence. shares compounds with CCHF vOTU inh-1
* marks the source's active call; other numbers are inactive results; nt = no result given. Most compounds without a hit are left out; they make up all but 1.6% or so of the library. Unless noted, no stated cut-off is given here; in the data, active means inhibition above about 30%; inactive means the rest.

SMILES	CCHF vOTU inh-1	PfHsp40 yeast	RN4220 kill	ugtP null kill	BJeLR viability	CCHF vOTU inh-2
O=C(O)CN1C(=O)/C(=C\c2cc(Br)ccc2OCc2ccc(Cl)cc2)SC1=S	14	11	72	83	-4	nt
O=C(NN=Cc1ccc(O)cc1)c1cc(C2CC2)[nH]n1	nt	nt	3	1	nt	nt
CC[C@H](CO)Oc1cc(NCc2cccc(N)c2)c2ncn(C(C)C)c2c1	75*	nt	nt	nt	nt	57*
C=CCNC(=O)c1cccc2c1C(=O)c1ccc(N3CCOCC3)cc1S2(=O)=O	31*	-1	3	14	nt	-7
CC1=CC(C)(C)N2C(=O)C(=Nc3ccc(O)cc3)c3cccc1c32	82*	0	7	1	1	-10
CC(NC(=O)Nc1ccc(O)cc1)(C(F)(F)F)C(F)(F)F	52*	-1	-1	10	2	-2
CCOC(=O)C(C#N)=NNc1ccccc1C(=O)O	nt	nt	5	7	nt	nt
Cc1ccc(NC(=O)C(c2ccccc2)N2CCN(CC(=O)N3CCOCC3)CC2)cc1 (stereo not drawn)	34*	0	2	0	nt	-7
COCc1c(C(=O)NN=C(C)c2ccccc2)nnn1-c1nonc1N	nt	nt	2	0	nt	nt
O=c1c2ccccc2oc2ccccc12	2	nt	nt	nt	nt	nt
C/C(CCc1oc2ccc(Br)cc2c1-c1ccc(C)o1)=N/O	14	2	nt	nt	-2	nt
COc1cc(Cl)cc(C(c2c(C(=O)O)[nH]c3ccccc23)c2c(C(=O)O)[nH]c3ccccc23)c1O	25	5	25	-6	1	nt
Cn1c(=O)c2c(ncn2CC(=O)OCC(=O)c2ccc(Br)cc2)n(C)c1=O	32*	nt	nt	nt	nt	-6
C[C@@H]1CN(c2ccc(N3CCN(C(=O)OC(C)(C)C)C[C@@H]3C)cc2C#N)C[C@H](C)O1	41*	nt	nt	nt	nt	-3
CN(C)c1ccc(C=NNC(=O)c2cc(-c3ccc4c(c3)OCO4)n[nH]2)cc1	nt	nt	2	1	nt	nt
CC1(Cc2ccccc2OC(F)(F)F)C(=O)Nc2ccc(-c3ccsc3)cc21 (stereo not drawn)	35*	nt	nt	nt	nt	-10
CCc1nnc(NS(=O)(=O)c2ccc(NC(=O)/C=C/C(=O)O)cc2)s1	-11	1	nt	nt	-8	nt
O=C(CN1CCN(Cc2ccccc2)CC1)NN=C/C=C\c1ccco1	nt	nt	7	14	nt	nt
CC1(C(=O)NCc2cccc3ccccc23)CCN1Cc1ccc(OC(F)(F)F)cc1 (stereo not drawn)	34*	nt	nt	nt	nt	17
Cn1cccc1CC(=O)NN=Cc1cccc([N+](=O)[O-])c1	nt	nt	4	-12	nt	nt
CC(CC(=O)Nc1ccc(N(C)C)cc1)=NNC(=O)C(=O)NCc1ccccc1	nt	nt	5	14	nt	nt
Cc1cc(C)nc(OC(=O)c2ccc(Cl)cc2Cl)n1	30*	nt	2	0	-12	-22
Cc1cccc(C(=O)N[C@@H](C)C(=O)N2CCN(c3ncccn3)CC2)c1	34*	-1	5	6	nt	-27
COC(=O)[C@]12C[C@H](CC(=O)NCc3cccc(C(F)(F)F)c3)C(=O)N(CCc3ccc(OC)c(OC)c3)C1=C[C@H](C(C)C)O[C@@H]2C1CC1	25	nt	nt	nt	nt	nt
O=C(O)c1cc(-c2ccc(C=NN3C(=O)C4C5C=CC(CC5)C4C3=O)o2)ccc1Cl (stereo not drawn)	nt	nt	9	15	nt	nt
SMILES	CCHF vOTU inh-1	PfHsp40 yeast	RN4220 kill	ugtP null kill	BJeLR viability	CCHF vOTU inh-2
CCCCCC(=O)N1C[C@H](n2cc(COC(=O)c3ccccc3)nn2)[C@@H](O)C[C@@H]1c1ccc(C)cc1	35*	nt	nt	nt	nt	4
CN=C1c2cc3cc(OC)ccc3n2CCN1Cc1ccccc1	37*	1	3	2	-9	-9
CN(CC(=O)Nc1ccc(F)cc1)C(=O)COC(=O)c1ccccc1	30*	-3	3	5	0	-2
COC(=O)C1Cc2c([nH]c3ccccc23)C2CCC(=O)N12 (stereo not drawn)	-9	nt	nt	nt	nt	nt
Cc1ccccc1S(=O)(=O)N1[C@@H](c2ccc(Cl)cc2)C(C(=O)O)=CC[C@H]1c1ccc(Cl)cc1	32*	4	14	20	nt	7
CCOC(=O)c1c(C)oc2c1c(C=NCC1CCCO1)c(O)c1ccccc12 (stereo not drawn)	35*	-1	nt	nt	-1	53*
CC(C)(C)C(=O)[C@@H]1[C@@H]2C(=O)N(C3CCCCC3)C(=O)[C@@H]2[C@H]2c3ccccc3C=CN12	33*	1	3	-7	nt	13
CCC(NC(=O)Nc1ccc(O)cc1)(C(F)(F)F)C(F)(F)F	63*	1	6	3	nt	3
COc1ccc(S(=O)(=O)N2CCCC2CNC(=O)C(=O)Nc2ccc(C)cc2)cc1 (stereo not drawn)	0	0	3	4	-6	nt
COc1ccc(OCC(=O)NC(=S)Nc2ccc3c4c(cccc24)CC3)cc1	30*	0	-4	5	-12	2
C=CCCC(Cc1ccc(F)cc1)C(=O)OCC(Cc1c[nH]c2ccccc12)NC(=O)C(CC=C)CC(=O)N(CCO)Cc1ccccc1 (stereo not drawn)	nt	nt	-5	7	nt	nt
Cc1ccccc1NC1=C/C(=N\S(=O)(=O)c2cccs2)c2ccccc2C1=O	101*	-1	99*	88*	1	98*
C=CCCC[C@H]1OC(=O)[C@H](C)NC(=O)[C@H](C(C)C)NC(=O)[C@@H]2CCCN2C(=O)[C@H](Cc2ccccc2)OC(=O)[C@@H](C(C)C)N(C)C(=O)[C@H](C(C)C)NC(=O)C1(C)C	30*	nt	nt	nt	nt	6
CCOC(=O)c1sc(NC(=O)CN2CC(C)OC(C)C2)nc1C (stereo not drawn)	6	-1	4	4	-4	nt
c1cc2c3c(cccc3c1)NC1(CCCCC1)N2	30*	-2	6	3	-2	17
CCOC(=O)c1c(NC(=O)Cn2nnc3ccccc32)sc2c1CCC(C)C2 (stereo not drawn)	8	1	-5	-6	1	nt
CC1(Cc2ccccc2OC(F)(F)F)C(=O)Nc2ccc(OC(F)(F)F)cc21 (stereo not drawn)	33*	nt	nt	nt	nt	10
COc1ccc(N/C=C/C(=O)c2ccc(OC)c(OC)c2)cc1	6	1	5	6	-1	nt
Cc1cc(NC(=NS(=O)(=O)c2ccc(F)cc2F)c2ccccc2)no1	nt	nt	3	8	nt	nt
C#CCOc1c(Br)cc(C=NNC(=O)CN2CCOCC2)cc1OCC	nt	nt	0	2	nt	nt
COC1=C(N)C(=O)c2nc(C)ccc2C1=O	55*	-1	nt	nt	nt	107*
C=CCc1cc(/C=C2/NC(=O)N(CC)C2=O)cc(OCC)c1OCc1ccc(C(=O)O)cc1	9	0	20	-3	3	nt
CC(=NNC(=S)N1CCN(c2ccccn2)CC1)c1ccccn1	-2	0	nt	nt	nt	nt
CC(=O)N(/N=C1\Sc2ccccc2C1=O)c1cccc(C)c1	36*	1	nt	nt	9	37*
CC1=C(Nc2ccc(C(=O)O)cc2)C(=O)c2ccccc2C1=O	5	0	42	-5	12	nt
CN(C)c1ccc(-c2c(-c3ccc4c(c3)OCO4)noc2-c2ccsc2)cn1	nt	3	-6	22	6	nt
CCOc1ccc(C(O)=C2C(=O)C(=O)N(CCOCCO)C2c2ccccc2)cc1 (stereo not drawn)	nt	nt	5	3	nt	nt
CN1C(=CC=NNC(=O)c2ccc(O)cc2)C(C)(C)c2ccccc21	nt	nt	0	13	nt	nt
